Data taken from PubChem BioAssay AID2401 (Southern Research Specialized Biocontainment Screening …, 2010).
Among all 2,200 compounds or so, about 530 (24%) were called active. A selection follows. Entries with a potency or affinity are not part of this list. Unmarked numbers belong to inactive results.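 The calls were made as follows: active = inhibition above a set limit at one or more concentrations of the dose series; inactive = inhibition under that limit at every dose.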

Assay: nmpC-GFP reporter counter-screen in S. Typhimurium, dose response, counter-screen for PhoP regulon inhibitor project, Salmonella Typhimurium, GFP fluorescence (AID 2401);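 also: S. typhimurium with Mg-insensitive nmpC-GFP reporter grown at 10 µM Mg2+; drop in reporter fluorescence reflects general culture growth inhibition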
Settings: 4 h; series mostly up to 150 µM; inhibition: at the top concentration

| SMILES | inhibition [%] |
| --- | --- |
| COc1ccccc1NS(=O)(=O)c1cccc(C(=O)N/N=C/c2c(C)nn(-c3ccccc3)c2N2CCCC2)c1 | 6.1 |
| CCOc1ccc(S(=O)(=O)Nc2ccc(C(=O)N/N=C/c3c(C)nn(-c4ccccc4)c3N3CCCC3)cc2)cc1 | 17.9 |
| Cc1ccc(C(=O)N/N=C/c2ccc([N+](=O)[O-])s2)cc1 | -4.76 |
| O=C(NC(=S)N1CCN(c2c(Cl)cccc2[N+](=O)[O-])CC1)c1cccs1 | -24 |
| O=C(c1ccccc1)c1nc2ccccc2n(CCCn2c(=O)c(C(=O)c3ccccc3)nc3ccccc32)c1=O | -19.2 |
| CCc1cccc(C)c1NC(=S)NCc1cccn1C | 21.8 |
| COc1cccc2[nH]c3c(N4CCN(Cc5ccc6c(c5)OCO6)CC4)ncnc3c12 | -6.03 |
| O=C(NCc1ccco1)C1CC(=O)N(CCc2ccccc2)C1 (stereo not drawn) | 9.58 |
| N#C/C(=C\c1ccc(F)c(F)c1)C(=O)NC1CCCCC1 | -10.3 |
| CCSc1nc(C2CC2)cc(-c2cccs2)c1C#N | -18.4 |
| CNc1nc(Sc2ccccc2)cc(C(F)(F)F)n1 | -12.6 |
| Cc1cc(C)c2nc(NNC(=O)c3ccc(S(=O)(=O)N4CCCCC4)cc3)sc2c1 | 21.1 |
| O=S(=O)(Cc1ccccc1Cl)N1CCN(Cc2ccc3c(c2)OCO3)CC1 | -19.7 |
| Brc1cccc(CNCc2cccs2)c1 | 38.1 |
| COc1ccccc1CNc1nc2nc(C)c(C)c(=O)n2[nH]1 | -8.36 |
| COc1ccc(CCNC(=S)Nc2cccc3ccccc23)cc1 | -16.6 |
| COc1cc(CNCc2cccs2)cc(Br)c1OC | 2.17 |
| Cc1cccc(Nc2ncccc2C(=O)NCc2cccs2)c1C | -18.4 |
| Cn1c(=O)c(=O)n(C)c2cc(S(=O)(=O)Nc3ccc4c(c3)OCCO4)ccc21 | -14.2 |
| COc1ccc(/C=N/NC(=O)CC(=O)NCc2cccnc2)cc1 | -30.6 |
| CC(=O)Nc1ccc(C(=O)N2CCN(C(=O)c3ccco3)CC2)cc1 | -16.6 |
| COc1ccc(S(=O)(=O)Nc2ccc(F)c(F)c2)cc1Cl | -16.4 |
| OC(COc1ccc2c(c1)CCC2)Cn1cnc2ccccc21 (stereo not drawn) | -22.3 |

| SMILES | inhibition [%] |
| --- | --- |
| O=C(Nc1cccc(Cl)c1)Nc1ccc2c(c1)OCO2 | 22.9 |
| O=S1(=O)CC(O)C(Nc2ccccc2Cl)C1 (stereo not drawn) | -5.93 |
| NC(=O)c1ccccc1N=Cc1ccccn1 | -16.6 |
| CCCc1cc(=O)oc2cc(OCC(=O)N3CCc4ccccc43)ccc12 | -31.7 |
| CN1CCCC(OC(=O)c2ccc(Cl)cc2)C1 (stereo not drawn) | 4.83 |
| O=C(/C=C\c1ccco1)Nc1nc(-c2ccccc2)cs1 | 8.94 |
| Cc1cc(C)c2c(c1)NC(=O)C2(O)CC(=O)c1cccs1 (stereo not drawn) | -27.9 |
| O=C(c1ccc(-c2ccccc2)cc1)c1ccccc1C(=O)N1CCOCC1 | -35.4 |
| COc1ccc(/C=C/C(=O)NC(=S)NNC(=O)c2cnccn2)cc1 | 28.6 |
| N#Cc1c(NC(=O)c2cnccn2)sc2c1CCCC2 | -36.9 |
| CC(=O)C1=C(C)NC(SCSc2ccccc2)=C(C#N)C1c1cccnc1 (stereo not drawn) | -11 |
| CC(=O)NC1C(c2nc3ccccc3s2)=C(c2ccccc2)C(=O)N1c1ccc(C)cc1 (stereo not drawn) | -5.01 |
| COc1cccc(-c2nc(-c3ccc(Br)o3)no2)c1 | -20.9 |
| CCc1ccc(OCC(=O)Nc2ccc(-c3cc4ccccc4oc3=O)c(OC)c2)cc1 | -8.74 |
| CC(=O)Nc1cc(N=Cc2ccc(O)cc2O)c(Cl)cc1Cl | 24.2 |
| Oc1ccc(/C=N/NC2=NCCCCC2)c(O)c1 | -12.8 |
| Oc1ccc(/C=N/n2cnn(Cc3ccccc3Cl)c2=S)c(O)c1 | -8 |
| O=C(O)CCS(=O)(=O)c1ccc(-c2ccccc2)cc1 | -15.4 |
| O=C(c1ccco1)c1cn(CC(=O)N2CCCc3ccccc32)c2ccccc12 | 17.9 |
| Cc1ccc([N+](=O)[O-])cc1NC(=O)CN(C(=O)c1ccc(Cl)cc1)C1CCCCC1 | 8.04 |
| O=C(/C=C/c1ccccc1)N/C(=C/c1ccccc1)C(=O)N1CCOCC1 | -19.8 |
| COc1cc(OC)cc(C(=O)N[C@H](C(=O)OCC(=O)Nc2ccc(C(N)=O)cc2)C(C)C)c1 | 0.38 |
| O=C(N/N=C/c1ccc(O)cc1O)C(=O)N/N=C/c1ccc(O)cc1O | -9.16 |

| SMILES | inhibition [%] |
| --- | --- |
| CC1C(=O)NN=C1C(=O)N/N=C\c1ccc(O)cc1O (stereo not drawn) | -83.9 |
| CC(CN1CCOCC1)C(=O)c1ccccc1 (stereo not drawn) | 7.3 |
| O=C(NCCN1CCOCC1)c1ccc2ccccc2c1 | -11.9 |
| Cc1ccc(-c2n[nH]c(=S)n2/N=C/c2cc3c(cc2[N+](=O)[O-])OCO3)cc1 | -22.4 |
| O=Cc1cccn1Cc1ccccc1[N+](=O)[O-] | 16.3 |
| CCCn1c(/N=C/c2ccc3c(c2)OCO3)nc2ccccc21 | 20.5 |
| C(=N\N1CCN(Cc2ccccc2)CC1)/c1cccnc1 | -23.4 |
| COC(=O)c1sccc1N/N=C(\C)c1ccc(F)c(Cl)c1 | -14.8 |
| Cc1cccc2nc(CSc3nc4ccccc4o3)cn12 | -19.8 |
| Nc1nc(Nc2ccc(Cl)cc2)n[nH]1 | -26.3 |
| Cn1c(SCC(=O)NC(=O)c2cccc([N+](=O)[O-])c2)nnc1-c1ccc(F)cc1 | -35.7 |
| Cc1cc(C)c(NC(=S)NC(=O)c2ccc(-c3ccccc3)cc2)c(C)c1 | -10.1 |
| O=C(NNc1c2ccccc2nc2ccccc12)c1ccccc1O | 17.7 |
| O=C(CSc1nnc(-c2cccnc2)o1)OC1CCCCC1 | -22.3 |
| CCC(C)C(NC(=O)OCc1ccccc1)C(=O)OCN1C(=O)c2ccccc2C1=O (stereo not drawn) | 19.2 |
| Cc1cc(C2=NNC(=NC3CC3)SC2)c(C)n1-c1ccccc1 | 11.5 |
| CCn1c(CNC(=O)COc2ccc(C(C)C)cc2)nnc1SCC(=O)Nc1ccccc1 | -16.7 |
| Clc1ccc(CNc2ccc(CNc3ncn[nH]3)cc2)cc1 | -8.26 |
| Cc1cc(C(=O)N2CCN(C/C=C/c3ccccc3)CC2)no1 | -11.5 |
| N#CC1(C#N)COC23CCCCC2C1(C#N)C(=N)O3 (stereo not drawn) | 16.8 |
| CCCc1nn(C)c2c1C(c1cccnc1)C(C#N)=C(N)O2 (stereo not drawn) | -14.1 |
| CCSc1nnc(NC(=O)Cc2cccc(OC)c2)s1 | -15.3 |
| O=C(COC(=O)c1n[nH]c2ccccc12)NC(=O)NC12CC3CC(CC(C3)C1)C2 | 24.8 |

| SMILES | inhibition [%] |
| --- | --- |
| C#CCOc1c(Cl)cc(/C=N/O)cc1OC | -31.2 |
| Cc1ccc(N(CC(=O)N/N=C/c2ccco2)S(=O)(=O)c2ccccc2)cc1 | -13.4 |
| O=C(Nc1cccnc1)c1cc(F)cc(F)c1 | -20 |
| Cc1[nH]c2ccccc2c1C1=NNC(=Nc2ccc(F)cc2)SC1 | 21.3 |
| O=C(CCC(=O)c1cccs1)OCC(=O)N1CCN(S(=O)(=O)c2ccccc2)CC1 | -3.05 |
| CCOC(=O)CCC(NC(=O)c1ccc(NCN2C(=O)CCC2=O)cc1)C(=O)OCC (stereo not drawn) | -16.3 |
| Cc1ccc(S(=O)(=O)NCc2ccc(C(=O)N3CCN(c4ccccn4)CC3)cc2)cc1 | -3.97 |
| COCCNCCOc1ccccc1-c1ccccc1 | -20.5 |
| O=C(NCc1ccco1)c1cccc(Nc2nc3ccc(Br)cc3[nH]2)c1 | 16.6 |
| Cc1ccc(C)c(-c2nc3ccc(N)cc3[nH]2)c1 | 8.01 |
| Nc1cc(N)cc(-c2nc3ccccc3[nH]2)c1 | -11.4 |
| O=C(OCC1O[C@@H](OC(=O)c2cc(O)c(O)c(O)c2)[C@@H](OC(=O)c2cc(O)c(O)c(O)c2)[C@@H](OC(=O)c2cc(O)c(O)c(O)c2)[C@@H]1OC(=O)c1cc(O)c(O)c(O)c1)c1cc(O)c(O)c(O)c1 (stereo partly drawn) | 26.4 |
| Cc1nn(C)c(C)c1S(=O)(=O)N1CCC(C(=O)NC2CCCCC2)CC1 | -28.4 |
| Oc1[nH]c(=S)sc1/C=C1\C(c2ccccc2)=Nc2ccccc21 | 33.3 |
| C#CCn1c(=NC(=O)c2cc(Cl)sc2Cl)sc2cc(S(N)(=O)=O)ccc21 | -40 |
| O=C(O)C1(P(=O)(c2ccccc2)c2ccccc2)CCC1 | -25.4 |
| Cc1cc(C)c2c(=O)[nH]c(SCC(=O)Nc3ccc(N(C)C)cc3)nc2n1 | 35.6 |
| CC(C)c1ccc(O)c(NC(=O)c2cncc(Br)c2)c1 | -9.36 |
| Cc1cc2nn(-c3ccccc3)nc2cc1NC(=O)c1cccs1 | -31.8 |
| Cc1ccc(/C=C2\SC(=S)N(Cc3ccccc3)C2=O)o1 | -4.72 |
| O=C(Nc1ccsc1C(=O)NC1CCCCC1)c1ccccc1 | -7.17 |
| CCOC(=O)c1c(NC(=O)COc2ncnc3ccccc23)sc(C)c1CC | -17.2 |
| CCOC(=O)CCCc1c[nH]c2ccccc12 | -19.1 |

| SMILES | inhibition [%] |
| --- | --- |
| O=C(c1ccccc1)c1coc2ccc(O)c(Cl)c12 | -8.89 |
| CCCCN(C)C(=O)c1cn(C)c2ccc(S(=O)(=O)N(C)C)cc2c1=O | -20.2 |
| Cc1nc(CC(=O)c2ccc(O)cc2O)cs1 | -15.4 |
| COC(=O)c1sccc1NC(=O)c1cccnc1 | -1.61 |
| O=C(CSc1ccc(Cl)cc1)Nc1ccccc1N1CCN(C(=O)c2ccc(Cl)cc2)CC1 | 18.5 |
| COc1ccc(-c2csc(Nc3cccnc3)n2)cc1 | -14.9 |
| CC(=O)NC12CC3CC(C1)CC(C(=O)OCC(=O)c1ccc4c(c1)OCCO4)(C3)C2 | -11.1 |
| COc1ccc(CC(=O)n2nc(-c3ccccc3)nc2NCc2ccco2)cc1 | -29.6 |
| CC(C)(C)c1ccc(C2CC2C(=O)N/N=C\c2cc3ccccc3nc2Cl)cc1 (stereo not drawn) | -20.2 |
| CCCCn1c(N)nc2ccccc21 | 18.9 |
| COc1ccc2c(c1)nc(N)n2Cc1ccccc1 | 9.4 |
| CCCn1c(N)nc2ccccc21 | 11.4 |
| CSc1nc2ccccc2n1Cc1cccc(F)c1 | -20.3 |
| CCOC(=O)c1[nH]c2ccccc2c1NC(=O)NC1CCCCC1 | -19.6 |
| O=C(OCC#CCSc1nnc(-c2cccc3ccccc23)o1)c1ccco1 | -14.9 |
| Cc1ccc2nc(C(F)OC(F)(F)F)[nH]c2c1 (stereo not drawn) | -31.3 |
| O=C(CC1SC(=NCc2ccccc2)NC1=O)Nc1ccccc1 (stereo not drawn) | -28.2 |
| COc1ccc(OCCn2cc(/C=N/NC(=O)c3ccncc3)c3ccccc32)cc1 | -12 |
| CC(=O)n1cc(/C=N/NC(=O)c2sc(C)nc2C)c2ccccc21 | -7.12 |
| COc1ccc(NC(=O)c2ccc(OC)cc2)cc1 | 3.62 |
| COc1ccc2ccccc2c1/C=N/NC(=O)c1sc(N)c(C#N)c1C | 3.17 |
